# Paper PMC5540273 (PLoS ONE, 2017)
# Values joined by “and” are separate entries in the source; they are usually repeats but may differ in a detail not shown here. Equal entries are not always repeated. Where two headings read alike, the source gives them in different places.
# Experiments:
# PDGFRB = details: concentration: 1 μM, replicates: in singlicate, n = 1
# PDPK1 = details: concentration: 1 μM, replicates: in singlicate, n = 1
# PFTAIRE2 = details: concentration: 1 μM, replicates: in singlicate, n = 1
# PFTK1 = tested on: T1, PFTK1; details: concentration: 1 μM, replicates: in singlicate, n = 1
# T1 construct: gene CDK14
# PHKG1 = details: concentration: 1 μM, replicates: in singlicate; n = 1
# PHKG2 = details: concentration: 1 μM, replicates: in singlicate, n = 1
# PIK3C2B = details: concentration: 1 μM, replicates: in singlicate, n = 1
# PIK3C2G = details: concentration: 1 μM, replicates: in singlicate, n = 1
# PIK3CA = details: concentration: 1 μM, replicates: in singlicate; n = 1
# PIK3CB = details: concentration: 1 μM, replicates: in singlicate, n = 1
# PIK3CD = details: concentration: 1 μM, replicates: in singlicate, n = 1
# PIK3CG = details: concentration: 1 μM, replicates: in singlicate, n = 1
# PIK4CB = tested on: T2, PIK4CB; details: concentration: 1 μM, replicates: in singlicate, n = 1
# T2 construct: gene PI4KB
# PIKFYVE = details: concentration: 1 μM, replicates: in singlicate, n = 1
# PIM1 = details: concentration: 1 μM, replicates: in singlicate, n = 1
# PIM2 = details: concentration: 1 μM, replicates: in singlicate, n = 1
# PIM3 = details: concentration: 1 μM, replicates: in singlicate; n = 1
# PIP5K1A = details: concentration: 1 μM, replicates: in singlicate; n = 1
# PIP5K1C = details: concentration: 1 μM, replicates: in singlicate, n = 1
# PIP5K2B = details: concentration: 1 μM, replicates: in singlicate; n = 1
# 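Note: KINOMEscan kinase panel screen.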
smiles,measurement,setting,value
Cc1cc(N2CCC(NS(=O)(=O)c3ccc(F)cc3)CC2)nc(Nc2cccc(C#N)c2)n1.O=C(O)C(F)(F)F [GSK1653537],%Inh,PDGFRB,0%
same,%Inh,PDPK1,15%
same,%Inh,PFTAIRE2,10%
same,%Inh,PFTK1,9%
same,%Inh,PHKG1,17%
same,%Inh,PHKG2,0%
same,%Inh,PIK3C2B,0%
same,%Inh,PIK3C2G,6%
same,%Inh,PIK3CA,0%
same,%Inh,PIK3CB,2%
same,%Inh,PIK3CD,0%
same,%Inh,PIK3CG,15%
same,%Inh,PIK4CB,10%
same,%Inh,PIKFYVE,0%
same,%Inh,PIM1,25%
same,%Inh,PIM2,9%
same,%Inh,PIM3,0%
same,%Inh,PIP5K1A,0%
same,%Inh,PIP5K1C,0%
same,%Inh,PIP5K2B,6%
Fc1ccc(-c2ncn(CCCNCc3ccccc3)c2-c2ccncc2)cc1,%Inh,PDGFRB,24%
same,%Inh,PDPK1,6%
same,%Inh,PFTAIRE2,0%
same,%Inh,PFTK1,0%
same,%Inh,PHKG1,0%
same,%Inh,PHKG2,16%
same,%Inh,PIK3C2B,1%
same,%Inh,PIK3C2G,31%
same,%Inh,PIK3CA,3%
same,%Inh,PIK3CB,0%
same,%Inh,PIK3CD,3%
same,%Inh,PIK3CG,4%
same,%Inh,PIK4CB,24%
same,%Inh,PIKFYVE,2%
same,%Inh,PIM1,10%
same,%Inh,PIM2,23%
same,%Inh,PIM3,28%
same,%Inh,PIP5K1A,0%
same,%Inh,PIP5K1C,0%
same,%Inh,PIP5K2B,12%
Cl.Cn1ccc(-c2cccc(Nc3ccnc4cc(-c5nccs5)ccc34)c2)n1 [GW525701],%Inh,PDGFRB,40%
same,%Inh,PDPK1,0%
same,%Inh,PFTAIRE2,0%
same,%Inh,PFTK1,5%
same,%Inh,PHKG1,0%
same,%Inh,PHKG2,0%
same,%Inh,PIK3C2B,0%
same,%Inh,PIK3C2G,0%
same,%Inh,PIK3CA,0%
same,%Inh,PIK3CB,0%
same,%Inh,PIK3CD,0%
same,%Inh,PIK3CG,0%
same,%Inh,PIK4CB,0%
same,%Inh,PIKFYVE,30%
same,%Inh,PIM1,12%
same,%Inh,PIM2,0%
same,%Inh,PIM3,0%
same,%Inh,PIP5K1A,48%
same,%Inh,PIP5K1C,36%
same,%Inh,PIP5K2B,14%
COc1ccc(-c2nc3n(c2-c2ccncc2)CCC3)cc1 [SKF-104493],%Inh,PDGFRB; 1 µM,5% and 23%
same,%Inh,PDPK1; 1 µM,21% and 0%
same,%Inh,PFTAIRE2; 1 µM,29% and 9%
same,%Inh,PFTK1; 1 µM,0% and 34%
same,%Inh,PHKG1,0%
same,%Inh,PHKG2; 1 µM,0% and 20%
same,%Inh,PIK3C2B; 1 µM,13% and 0%
same,%Inh,PIK3C2G; 1 µM,19% and 0%
same,%Inh,PIK3CA,0%
same,%Inh,PIK3CB; 1 µM,19% and 0%
same,%Inh,PIK3CD; 1 µM,5% and 25%
same,%Inh,PIK3CG; 1 µM,11% and 1%
same,%Inh,PIK4CB; 1 µM,0% and 10%
same,%Inh,PIKFYVE; 1 µM,11% and 0%
same,%Inh,PIM1; 1 µM,0% and 50%
same,%Inh,PIM2; 1 µM,2% and 0%
same,%Inh,PIM3,0%
same,%Inh,PIP5K1A,27%
same,%Inh,PIP5K1C; 1 µM,25% and 5%
same,%Inh,PIP5K2B,0%
CC(C)N1CCC(n2cnc(-c3ccc(F)cc3)c2-c2ccnc(N)n2)CC1 [SB-223132],%Inh,PDGFRB,0%
same,%Inh,PDPK1,5%
same,%Inh,PFTAIRE2,0%
same,%Inh,PFTK1,2%
same,%Inh,PHKG1,28%
same,%Inh,PHKG2,0%
same,%Inh,PIK3C2B,0%
same,%Inh,PIK3C2G,0%
same,%Inh,PIK3CA,0%
same,%Inh,PIK3CB,0%
same,%Inh,PIK3CD,0%
same,%Inh,PIK3CG,7%
same,%Inh,PIK4CB,0%
same,%Inh,PIKFYVE,10%
same,%Inh,PIM1,29%
same,%Inh,PIM2,22%
same,%Inh,PIM3,10%
same,%Inh,PIP5K1A,54%
same,%Inh,PIP5K1C,49%
same,%Inh,PIP5K2B,0%
Fc1cccc(COc2ccc(Nc3ncnc4sc(-c5ccc[nH]5)cc34)cc2Cl)c1 [GW707818],%Inh,PDGFRB,19%
same,%Inh,PDPK1,5%
same,%Inh,PFTAIRE2,22%
same,%Inh,PFTK1,23%
same,%Inh,PHKG1,0%
same,%Inh,PHKG2,12%
same,%Inh,PIK3C2B,0%
same,%Inh,PIK3C2G,7%
same,%Inh,PIK3CA,0%
same,%Inh,PIK3CB,1%
same,%Inh,PIK3CD,0%
same,%Inh,PIK3CG,0%
same,%Inh,PIK4CB,0%
same,%Inh,PIKFYVE,0%
same,%Inh,PIM1,20%
same,%Inh,PIM2,0%
same,%Inh,PIM3,14%
same,%Inh,PIP5K1A,29%
same,%Inh,PIP5K1C,46%
same,%Inh,PIP5K2B,0%
CSc1ccc(NC2=C(c3ccccc3Cl)C(=O)NC2=O)cc1 [SB-342411],%Inh,PDGFRB,31%
same,%Inh,PDPK1,80%
same,%Inh,PFTAIRE2,20%
same,%Inh,PFTK1,25%
same,%Inh,PHKG1,0%
same,%Inh,PHKG2,25%
same,%Inh,PIK3C2B,0%
same,%Inh,PIK3C2G,17%
same,%Inh,PIK3CA,0%
same,%Inh,PIK3CB,3%
same,%Inh,PIK3CD,0%
same,%Inh,PIK3CG,0%
same,%Inh,PIK4CB,0%
same,%Inh,PIKFYVE,0%
same,%Inh,PIM1,0%
same,%Inh,PIM2,0%
same,%Inh,PIM3,0%
same,%Inh,PIP5K1A,0%
same,%Inh,PIP5K1C,33%
same,%Inh,PIP5K2B,0%
O=C(c1ccc(-c2cc(-c3c[nH]nc3-c3ccccn3)ccn2)cc1)N1CCCC1 [GW792479],%Inh,PDGFRB,4%
same,%Inh,PDPK1,0%
same,%Inh,PFTAIRE2,6%
same,%Inh,PFTK1,0%
same,%Inh,PHKG1,0%
same,%Inh,PHKG2,19%
same,%Inh,PIK3C2B,0%
same,%Inh,PIK3C2G,5%
same,%Inh,PIK3CA,0%
same,%Inh,PIK3CB,0%
same,%Inh,PIK3CD,0%
same,%Inh,PIK3CG,0%
same,%Inh,PIK4CB,4%
same,%Inh,PIKFYVE,19%
same,%Inh,PIM1,100%
same,%Inh,PIM2,21%
same,%Inh,PIM3,8%
same,%Inh,PIP5K1A,0%
same,%Inh,PIP5K1C,14%
same,%Inh,PIP5K2B,0%
Cn1cc(-c2ccc3c(c2)CCN3C(=O)Cc2cccc(C(F)(F)F)c2)c2c(N)ncnc21 [GSK2606414],%Inh,PDGFRB,55%
same,%Inh,PDPK1,6%
same,%Inh,PFTAIRE2,18%
same,%Inh,PFTK1,0%
same,%Inh,PHKG1,6%
same,%Inh,PHKG2,0%
same,%Inh,PIK3C2B,0%
same,%Inh,PIK3C2G,2%
same,%Inh,PIK3CA,0%
same,%Inh,PIK3CB,0%
same,%Inh,PIK3CD,0%
same,%Inh,PIK3CG,0%
same,%Inh,PIK4CB,6%
same,%Inh,PIKFYVE,0%
same,%Inh,PIM1,0%
same,%Inh,PIM2,0%
same,%Inh,PIM3,0%
same,%Inh,PIP5K1A,0%
same,%Inh,PIP5K1C,0%
same,%Inh,PIP5K2B,0%
